According to PubChem BioAssay AID588511 (Johns Hopkins Ion Channel Center, 2011):
The whole screen tested about 310,000 compounds, of which about 3,600 (1.2%) were called active.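 Rule for the calls: active = ratio plate-corrected score three or more library SD toward inhibition, starting fluorescence score within five deviations; inactive = the rest.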 The list comes from a sample in which actives are over-represented; it also holds similar structures and randomly drawn compounds.

target: Anoctamin-1 (Mus musculus) (UniProt Q8BHY3); experiment: TMEM16A chloride channel inhibitors, primary screen, cell-based, HTS (AID 588511); conditions: HEK293 TMEM16A/YFP iodide influx fluorescence, ionomycin; at 10 µM;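 for normalized B-score (activity score, 25-100; higher = stronger inhibition): score derived from kinetic fluorescence span divided by baseline fluorescence per well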
Sequence (Q8BHY3 whole entry, looked up): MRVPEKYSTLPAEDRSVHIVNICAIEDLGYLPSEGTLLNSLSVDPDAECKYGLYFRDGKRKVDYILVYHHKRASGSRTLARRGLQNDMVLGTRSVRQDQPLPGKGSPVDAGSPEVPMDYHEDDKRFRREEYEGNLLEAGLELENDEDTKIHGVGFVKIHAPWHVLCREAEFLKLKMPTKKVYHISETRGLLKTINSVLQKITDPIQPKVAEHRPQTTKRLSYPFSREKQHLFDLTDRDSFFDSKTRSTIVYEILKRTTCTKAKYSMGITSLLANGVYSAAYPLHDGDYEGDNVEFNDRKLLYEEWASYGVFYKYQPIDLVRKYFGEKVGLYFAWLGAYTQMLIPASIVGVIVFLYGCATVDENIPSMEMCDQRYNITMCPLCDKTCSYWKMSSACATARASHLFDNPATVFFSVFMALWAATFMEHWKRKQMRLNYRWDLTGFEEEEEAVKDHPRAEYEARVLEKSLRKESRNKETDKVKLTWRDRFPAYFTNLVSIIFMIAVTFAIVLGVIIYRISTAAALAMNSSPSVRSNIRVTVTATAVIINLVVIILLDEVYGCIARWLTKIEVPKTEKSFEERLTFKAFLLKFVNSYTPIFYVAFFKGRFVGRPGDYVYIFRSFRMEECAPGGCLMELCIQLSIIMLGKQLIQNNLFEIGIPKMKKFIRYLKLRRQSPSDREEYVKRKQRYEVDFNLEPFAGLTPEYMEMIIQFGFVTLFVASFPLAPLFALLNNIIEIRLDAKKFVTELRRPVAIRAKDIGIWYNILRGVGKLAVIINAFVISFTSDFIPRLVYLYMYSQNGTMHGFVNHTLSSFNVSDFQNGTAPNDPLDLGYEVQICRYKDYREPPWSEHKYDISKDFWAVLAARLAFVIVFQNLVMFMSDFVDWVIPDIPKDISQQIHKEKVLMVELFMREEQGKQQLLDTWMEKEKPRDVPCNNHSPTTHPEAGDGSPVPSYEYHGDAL

Row | Structure (SMILES) | normalized B-score (activity score, 25-100; higher = stronger inhibition)
1 | Cc1cnc(C)c(N2CCN(C(=O)C3CCC(=O)N(CCc4cccc(F)c4)C3)CC2)n1 (configuration not stated) | inactive
2 | O=C(Nc1ccnn1C1CCN(C/C=C/c2ccc(F)cc2)CC1)C1CCCC1 | inactive
3 | Cc1ccc(CN(N=Nc2nonc2N)c2nonc2N)c(C)c1 | 25 (active)
4 | COc1cccc(OC)c1C(=O)Nc1c(C(=O)N2CCN(c3ccccn3)CC2)oc2ccccc12 | inactive
5 | Cc1ccc(OCc2cc(C(=O)N(C)CCc3ccccc3)no2)cc1C | inactive
6 | COc1ccc(C(=O)Nc2cc(C)c(NC(=O)c3ccccc3OC)cn2)cc1 | inactive
7 | Cc1ccc(CN(C)CC(=O)Nc2cccc([N+](=O)[O-])c2)o1 | inactive
8 | COc1ccc(NC(=O)C2COc3ccccc3O2)cc1 (configuration not stated) | inactive
9 | CCC(C)(C(=O)Nc1ccccc1C)N(C(=O)CNC(C)=O)c1ccc(C)cc1 (configuration not stated) | inactive
10 | O=C(O)c1ccccc1NC(=O)c1ccccc1-c1ccccc1C(=O)O | inactive
11 | Cc1ccccc1S(=O)(=O)N1[C@@H](c2cccc(Cl)c2)C(C(=O)O)=CC[C@H]1c1ccc(Cl)cc1 | 100 (active)
12 | CN(C)S(=O)(=O)c1ccc(Oc2ccc(S(=O)(=O)N(C)C)cc2)cc1 | inactive
13 | CCOC(=O)C1CCN(c2ncnc3c2c(-c2ccccc2)cn3-c2ccc(C)cc2)CC1 | inactive
14 | COc1ccccc1CNC(=O)Cn1c(=O)oc2cc(Cl)ccc21 | inactive
15 | O=C(CC1C(=O)NCCN1CC(c1ccccc1)c1ccccc1)NCCc1cn[nH]c1 (configuration not stated) | inactive
16 | O=C(Nc1ccc(NC(=O)c2ccccc2F)cc1)c1ccccc1F | inactive
17 | CCOC(=O)N/N=C1\CC(C)S(=O)(=O)c2ccc(Cl)cc21 (configuration not stated) | inactive
18 | COc1cc(NC(=O)C2=CC(c3ccc(C)cc3)=NS(=O)(=O)N2C)cc(OC)c1OC | inactive
19 | Cc1ccc(OCc2nc3ccccc3n2C)cc1 | inactive
20 | Cc1cc(C)c(S(=O)(=O)N2CCOCC2)cc1C | inactive
21 | COc1ccc(CNC(=O)C(=O)N2CCC3(CC2)OCCN3S(=O)(=O)c2ccc(C)cc2)cc1 | inactive
22 | CC1=CC2=NC(=O)/C(=C/c3coc4ccccc4c3=O)C(=N)N2O1 | inactive

Row | Structure (SMILES) | normalized B-score (activity score, 25-100; higher = stronger inhibition)
23 | Cc1ccnc(NC(=O)C2CCN(S(=O)(=O)c3c(C)c(C)cc(C)c3C)CC2)c1 | inactive
24 | Cc1ccc(NC(=O)C(=O)NCc2ccc(/C=N/NC(=O)c3c(C)nc4cc(C)ccn34)o2)cc1 | inactive
25 | CC(NC(=O)CN1CCN(Cc2ccc(Cl)cc2)C1=O)c1ccc2c(c1)OCCO2 (configuration not stated) | inactive
26 | CN(C)c1ccc(/C=C2\NC(=S)N(Cc3ccccc3)C2=O)cc1 | inactive
27 | CCCCCCOc1ccc(OC(=O)c2cccnc2)cc1 | inactive
28 | CSc1nsc(NC(=O)Nc2ccccc2)n1 | 100 (active)
29 | Cc1ccc(Cc2nnc(SCC(=O)Nc3ccc(C)cc3C)[nH]c2=O)cc1 | inactive
30 | CCCc1cc(-c2nc(-c3ccc(C)cc3)cs2)ccn1 | inactive
31 | C=CCn1c(SCC(=O)Nc2nc3ccccc3s2)nnc1-c1ccccc1O | 100 (active)
32 | CN1C(=O)/C(=C\c2cc(Br)cs2)c2ccccc21 | inactive
33 | COc1ccc(OCCCn2cccc2/C=C2/C(=N)N3OC(C)=CC3=NC2=O)cc1 | 25 (active)
34 | C=C(C)c1cccc(C(C)(C)NC(=O)N2CCN(c3ncccn3)CC2)c1 | inactive
35 | COc1ccc(NC(=O)C2=CC(c3ccc(OC)c(OC)c3)=NS(=O)(=O)N2C)cc1 | 25 (active)
36 | O=C(Nc1ccccc1N1CCN(C(=O)c2ccccc2)CC1)c1ccco1 | inactive
37 | CSc1ncc(Sc2ccccc2)c(C(=O)O)n1 | inactive
38 | CCCCn1ccnc1C(=O)c1cccc(S(=O)(=O)N2c3ccccc3CC2C)c1 (configuration not stated) | 25 (active)
39 | CC(=O)Nc1cccc(OCC(=O)/C=C2\N(C)c3ccccc3C2(C)C)c1 | 100 (active)
40 | NC(=O)c1oc2ccccc2c1NC(=O)Cc1ccccc1 | inactive
41 | CCCCOc1ccc(-c2ncc(C(=O)OCC)c(N)n2)cc1 | inactive
42 | O=c1c(-c2ccc3c(c2)OCCO3)c(C(F)(F)F)oc2cc(O)cc(O)c12 | inactive
43 | COc1ccc(CNc2nnnn2C)cc1 | 25 (active)
44 | CCCCC(=O)Nc1ccccc1N1CCN(c2ccc(F)cc2)CC1 | inactive

Row | Structure (SMILES) | normalized B-score (activity score, 25-100; higher = stronger inhibition)
45 | CCc1c(C)sc(NC(=O)c2cccs2)c1C(N)=O | inactive
46 | CCOC(=O)c1cccc(NC(=O)CCn2nnc3ccccc32)c1 | 100 (active)
47 | Cc1n[nH]c(=O)n1-c1ccc(Oc2ccccc2)cc1 | inactive
48 | Nc1nnc(SCC(=O)OCc2ccc(Cl)c(Cl)c2)s1 | inactive
49 | CC(C)/C=N/NC(=O)c1cc(Br)ccc1O | inactive
50 | Cc1ccc2c(c1)N(CC(=O)N1CCCC(C)C1)C(=O)CO2 (configuration not stated) | inactive
51 | Cc1cccc(N)c1SC1CCCCC1O (configuration not stated) | inactive
52 | CCC(=O)Nc1nc2ccccc2n1Cc1ccccc1C | inactive
53 | CCN1CCCC1CNC(=O)Cn1cnc2ccc(S(=O)(=O)N3CCC(C)CC3)cc2c1=O (configuration not stated) | 25 (active)
54 | Cc1ccc2c(c1)N(CC(=O)NCCCN1CCCCC1)C(=O)c1cccnc1O2 | inactive
55 | CC(=O)N/N=C(\C)c1ccc(Br)cc1Br | inactive
56 | Cc1ccc(S(=O)(=O)N2[C@@H](c3cccc(Cl)c3)C(C(=O)O)=CC[C@H]2c2ccc(Cl)c(Cl)c2)cc1 | 100 (active)
57 | O=C(NCCS(=O)(=O)c1ccc(Br)cc1)c1ccccc1Cl | inactive
58 | COc1ccc(C(=O)NC(=S)NNC(=O)c2c(-c3ccccc3)noc2C)cc1 | 100 (active)
59 | CCN(CC)C(=O)Oc1ccc(OC(=O)N(CC)CC)cc1 | inactive
60 | Cc1ccccc1NC(=O)NCC1CCN(Cc2cccc(Cl)c2)CC1 | inactive
61 | N#Cc1c(-c2ccccc2)nc(SCc2cccc(C(F)(F)F)c2)[nH]c1=O | 100 (active)
62 | Cc1noc(C)c1CSc1nc2cc(S(=O)(=O)N3CCOCC3)ccc2o1 | inactive
63 | Cc1c(C)c2c(OCC(=O)NCCCO)cc3c(c2oc1=O)CCC(C)(C)O3 | inactive
64 | CCCCSc1nnc2c(n1)OC=Nc1ccccc1-2 | inactive
65 | O=C(Nc1ccccc1)c1ccccc1NC(=O)C(F)(F)F | 100 (active)
66 | Nc1nnc2c(C(F)(F)F)nc3ccccc3n12 | inactive

Row | Structure (SMILES) | normalized B-score (activity score, 25-100; higher = stronger inhibition)
67 | Cc1ccc(C)c(OCCC(=O)OCC(=O)NC(=O)NCc2ccccc2)c1 | inactive
68 | N#CC1=C(SCc2ccc(C#N)cc2)N=C(N)C(c2nc(-c3ccccc3)cs2)C12CCCCC2 (configuration not stated) | inactive
69 | Cc1cccnc1NC(=O)Cn1c(=O)oc2ccccc21 | inactive
70 | CCC1(C)Cc2c(sc3[nH]c(=S)n(Cc4ccccc4)c(=O)c23)CO1 (configuration not stated) | inactive
71 | O=C(NCCc1c[nH]c2ccc(Cl)cc12)c1ccc([N+](=O)[O-])cc1 | inactive
72 | CC1CCN(C(=O)CN(c2ccc(Oc3ccccc3)cc2)S(C)(=O)=O)CC1 | inactive
73 | CCOC(=O)N1CCN(C(=O)c2ccc3c(c2)N(Cc2ccc(C)cc2)CCS3)CC1 | 25 (active)
74 | Cc1cc(C(=O)NC2CCCc3c2cnn3-c2cccc(C)c2C)c(C)o1 (configuration not stated) | inactive
75 | COc1cccc(CNS(=O)(=O)c2ccc3c(c2)CC(C)N3C(C)=O)c1 (configuration not stated) | inactive
76 | O=C(c1ccc(=O)oc1)N1CCC(C(O)(c2ccccc2)c2ccccc2)CC1 | inactive
77 | CCC(C)c1ccccc1N1CC(C(=O)N2CCN(S(=O)(=O)c3ccc(F)cc3)CC2)CC1=O (configuration not stated) | inactive
78 | COc1ccc(NS(=O)(=O)c2ccc(C)c(C(=O)NNC(=O)c3csc(N4CCOCC4)n3)c2)cc1 | inactive
79 | CCCCNC(=O)C1CCC(=O)N1CCc1ccccc1 (configuration not stated) | inactive
80 | CCCc1ccc(OCC(=O)NNC(=S)NC(=O)c2ccco2)cc1 | inactive
81 | COc1ccc(/C=C2/SC(=O)N(CCCCCC(=O)Nc3ccccc3C(=O)O)C2=S)cc1 | 100 (active)
82 | Cn1c(=O)n(C)c2cc(S(=O)(=O)N3CCCc4ccccc43)ccc21 | 25 (active)
83 | Cc1cc(=O)oc2c3c(cc(OCC(=O)N[C@H](C(=O)O)c4ccccc4)c12)OC(C)(C)CC3 | inactive
84 | Cc1ccccc1NC(=O)C(C)c1ccc(-c2ccccc2)c(F)c1 (configuration not stated) | 100 (active)
85 | CCOC(=O)C1=C(c2ccc(OC)cc2)C(=O)c2ccccc2C1=O | inactive
86 | Cc1nc(CNS(=O)(=O)c2cccnc2)cs1 | inactive
87 | Cc1cc(-c2ccc(C)c(S(=O)(=O)NC(C)Cc3ccco3)c2)on1 (configuration not stated) | inactive
88 | C=CCn1c2ccccc2c2nnc(SCc3[nH]c(=O)[nH]c3C(=O)CCCCC(=O)OCC)nc21 | inactive

Row | Structure (SMILES) | normalized B-score (activity score, 25-100; higher = stronger inhibition)
89 | CCn1nccc1C(=O)Nc1ccc(S(=O)(=O)NC23CC4CC(CC(C4)C2)C3)cc1 | 25 (active)
90 | COc1ccc(N2C(=O)C(CC(=O)Nc3ccc(F)cc3)N(CCc3cccs3)C2=O)cc1 (configuration not stated) | inactive
91 | C=CCC(CC=C)(C(N)=O)c1ccccc1 | inactive
92 | Cc1ccc2nsnc2c1NC(=O)c1ccccc1[N+](=O)[O-] | inactive
93 | Cc1ccc(C)c(N2CCN(C(=O)CCCCn3c(=O)[nH]c4ccccc4c3=O)CC2)c1 | 25 (active)
94 | CCc1ccc(-c2nc(SCC(=O)NC3CCCC3)n[nH]2)cc1 | 25 (active)
95 | O=C(Cc1ccccn1)c1ccc(O)cc1O | inactive
96 | CCc1nc(C)ccc1OCC(=O)N(CC)CC | inactive
97 | O=C(N/N=C/c1cccc2cccnc12)[C@H]1C[C@@H]1c1ccccc1 | inactive
98 | Cc1nnc(SCCCCSc2nnc(C)c(=O)[nH]2)[nH]c1=O | inactive
99 | CN1CCC(=O)N([C@H](CO)Cc2ccccc2)CC1 | inactive
100 | CC(=O)NC1C(Oc2ccc(C=O)cc2)OC(COC(C)=O)C(OC(C)=O)C1OC(C)=O (configuration not stated) | inactive
101 | Cc1ccc(-c2noc(CSc3nnnn3-c3ccccc3)n2)cc1 | 100 (active)
102 | Cc1ccc(C(=O)N/C(=C\c2cn(C)c3ccccc23)C(=O)N2CCN(C)CC2)cc1 | inactive
103 | CCCCCCOC(=O)NCC(O)c1ccccc1 (configuration not stated) | inactive
104 | COc1ccccc1S(=O)(=O)c1c(C)cc(C)[nH]c1=O | inactive
105 | Cc1oc2nc(SCC(=O)Nc3ccc(S(N)(=O)=O)cc3)nc(NC(=O)c3ccccc3)c2c1C | inactive
106 | CCOc1ccc(-c2noc(CCC(=O)NC3CCCC3)n2)cc1OC | inactive
107 | CN(CC(=O)Nc1cccc(F)c1)CC(=O)Nc1cccc([N+](=O)[O-])c1 | inactive
